Assay results taken from PubChem BioAssay.
Entries with a potency or affinity are not part of this list. Records with an inconclusive call do not appear. The source made the active and inactive calls. The rule behind the calls is not given here.

Assay: IGROV1 cell killing – plate reader, dry powder samples, PAX8 inhibitor project, dose response (AID 743043);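 note: more negative means fewer viable cells or more cytotoxicity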
Conditions: IGROV1 ovarian cancer cell cytotoxicity; series mostly up to 35 µM; activity change, negative = cytotoxicity: at the top concentration

Structure (SMILES)	activity change, negative = cytotoxicity
Cc1ccc(S(=O)(=O)N(C)C[C@@H]2Oc3cc(C#Cc4ccncc4)ccc3S(=O)(=O)N([C@@H](C)CO)C[C@H]2C)cc1	9.19% (inactive)
C[C@H]1CN([C@@H](C)CO)C(=O)c2cccc(NC(=O)Nc3ccc(F)cc3)c2O[C@H]1CN(C)C(=O)Nc1ccc(C(F)(F)F)cc1	8.62% (inactive)
COc1ccc(-c2ccc3c(c2)[C@@H]2[C@@H](CCN2C(=O)C2CCCC2)[C@H](CO)N3C)cc1	-12.5% (inactive)
C[C@@H]1CCCCO[C@H](CN(C)Cc2ccc(Cl)c(Cl)c2)[C@H](C)CN([C@@H](C)CO)C(=O)c2cc(NC(=O)Nc3ccc(F)cc3)ccc2O1	0.213% (inactive)
COc1ccccc1-c1ccc2c(c1)O[C@H](CN(C)Cc1ccc3c(c1)OCO3)[C@H](C)CN([C@@H](C)CO)S2(=O)=O	31.1% (inactive)
Cc1ccc(S(=O)(=O)N(C)C[C@@H]2Oc3c(NC(=O)c4ccc(-c5nccs5)cc4)cccc3C(=O)N([C@@H](C)CO)C[C@@H]2C)cc1	152% (inactive)
CCCN1[C@H](C(=O)N2CCOCC2)[C@@H](CO)[C@@H]2Cn3c(ccc(/C=C/c4ccccc4)c3=O)[C@@H]21	8.68% (inactive)
C[C@@H]1CCCCO[C@@H](CN(C)Cc2ccc(C(F)(F)F)cc2)[C@H](C)CN([C@@H](C)CO)C(=O)c2cc(NS(=O)(=O)c3ccccc3)ccc2O1	9.04% (inactive)
O=C(C[C@H]1C[C@@H]2c3cc(NC(=O)Nc4ccc(C(F)(F)F)cc4)ccc3O[C@@H]2[C@@H](CO)O1)NCCc1ccccc1	3.46% (inactive)
C[C@@H]1CN([C@@H](C)CO)C(=O)c2cc(NC(=O)c3ccccc3)ccc2O[C@@H](C)CCCCO[C@H]1CN(C)Cc1ccc(C(F)(F)F)cc1	-36.2% (inactive)
CC(C)CC#Cc1ccc2c(c1)O[C@H](CN(C)S(=O)(=O)c1ccc(F)cc1)[C@H](C)CN([C@@H](C)CO)S2(=O)=O	-9.8% (inactive)
C[C@@H]1CN([C@H](C)CO)C(=O)c2cc(NS(=O)(=O)c3ccc(F)cc3)ccc2O[C@@H]1CN(C)Cc1ccc(C(F)(F)F)cc1	9.8% (inactive)
O=C(Nc1cccc(F)c1)N1CCCCN2[C@@H](CO)[C@@H](c3ccc(-c4ccncc4)cc3)[C@@H]2C1	8.45% (inactive)
C[C@@H]1CCCCO[C@H](CN(C)C(=O)c2ccccc2)[C@@H](C)CN([C@@H](C)CO)C(=O)c2cc(NC(=O)Nc3ccc(C(F)(F)F)cc3)ccc2O1	16.6% (inactive)
COc1ccc(S(=O)(=O)N2CCCCN3[C@H](C2)[C@H](c2ccc(C#CC(C)C)cc2)[C@@H]3CO)cc1	14.4% (inactive)
C[C@H](CO)N1C[C@H](C)[C@H](CN(C)Cc2ccc3c(c2)OCO3)OCCCC[C@H](C)Oc2ccc(NS(=O)(=O)c3ccc(Cl)cc3)cc2C1=O	1.81% (inactive)
C[C@@H]1CCCCO[C@H](CN(C)C(=O)Cc2ccccc2)[C@H](C)CN([C@@H](C)CO)C(=O)c2cc(NC(=O)Nc3ccc(C(F)(F)F)cc3)ccc2O1	-0.972% (inactive)
COc1ccc(S(=O)(=O)Nc2ccc3c(c2)C(=O)N([C@H](C)CO)C[C@@H](C)[C@H](CN(C)S(=O)(=O)c2ccc(F)cc2)OCCCC[C@H](C)O3)cc1	11.2% (inactive)
C[C@H](O)C#Cc1ccc2c(c1)O[C@@H](CN(C)Cc1ccc(-c3ccccc3)cc1)[C@@H](C)CN([C@@H](C)CO)S2(=O)=O	-8.04% (inactive)
C[C@@H]1CN([C@H](C)CO)C(=O)c2cc(NC(=O)Nc3ccc(C(F)(F)F)cc3)ccc2O[C@@H](C)CCCCO[C@H]1CN(C)C(=O)Nc1ccc(F)cc1	20.4% (inactive)

Structure (SMILES)	activity change, negative = cytotoxicity
C[C@H]1CN([C@@H](C)CO)C(=O)c2ccccc2-c2ccccc2CO[C@H]1CN(C)S(=O)(=O)c1ccc(C(F)(F)F)cc1	12.5% (inactive)
C[C@@H]1CN([C@@H](C)CO)C(=O)Cc2cc(NC(=O)Nc3ccc(F)cc3)ccc2O[C@H]1CN(C)Cc1ccc(Cl)c(Cl)c1	13.2% (inactive)
C[C@@H]1CN([C@@H](C)CO)S(=O)(=O)c2ccc(C#C[C@@H](C)O)cc2O[C@@H]1CN(C)Cc1ccc(-c2ccccc2)cc1	-6.03% (inactive)
Cc1ccc(S(=O)(=O)N(C)C[C@H]2Oc3ccc(NC(=O)Nc4ccc(C(F)(F)F)cc4)cc3CC(=O)N([C@H](C)CO)C[C@@H]2C)cc1	66.7% (inactive)
C[C@@H]1CN([C@H](C)CO)C(=O)c2cc(NC(=O)Nc3ccc(F)cc3)ccc2O[C@@H](C)CCCCO[C@H]1CN(C)C(=O)Nc1ccc(F)cc1	-0.211% (inactive)
C[C@@H]1CCCCO[C@@H](CN(C)C(=O)Nc2ccc(C(F)(F)F)cc2)[C@H](C)CN([C@H](C)CO)C(=O)c2cc(NS(=O)(=O)c3ccccc3)ccc2O1	3% (inactive)
CN1c2ccc(-c3ccc(C#N)cc3)cc2[C@@H]2[C@@H](CCN2C(=O)NC2CCCCC2)[C@@H]1CO	4.06% (inactive)
CN1c2ccc(C3=CCCCC3)cc2[C@H]2[C@H](CCN2C(=O)NC2CCCCC2)[C@@H]1CO	16.1% (inactive)
C[C@@H]1CCCCO[C@@H](CN(C)Cc2ccc(Cl)c(Cl)c2)[C@H](C)CN([C@H](C)CO)C(=O)c2cc(NS(=O)(=O)c3ccc(F)cc3)ccc2O1	-1.49% (inactive)
C[C@@H]1CN([C@@H](C)CO)C(=O)Cc2cc(NC(=O)Nc3ccc(C(F)(F)F)cc3)ccc2O[C@H]1CN(C)Cc1ccc(Oc2ccccc2)cc1	-12.6% (inactive)
Cc1ccc(S(=O)(=O)Nc2ccc3c(c2)C(=O)N([C@@H](C)CO)C[C@H](C)[C@H](CN(C)Cc2ccc(C(F)(F)F)cc2)OCCCC[C@@H](C)O3)cc1	7.02% (inactive)
CCCC#Cc1ccc2c(c1)O[C@H](CN(C)Cc1ccccc1)[C@@H](C)CN([C@H](C)CO)S2(=O)=O	15.2% (inactive)
Cc1ccc(S(=O)(=O)N(C)C[C@@H]2OCCCC[C@H](C)Oc3ccc(NS(=O)(=O)c4ccc(F)cc4)cc3C(=O)N([C@H](C)CO)C[C@H]2C)cc1	2.31% (inactive)
COc1ccc(S(=O)(=O)N(C)C[C@H]2Oc3ccc(NC(=O)Nc4ccc(C(F)(F)F)cc4)cc3CC(=O)N([C@H](C)CO)C[C@@H]2C)cc1	29% (inactive)
CNC[C@@H]1Oc2cc(C#CC3CCCCC3)ccc2S(=O)(=O)N([C@@H](C)CO)C[C@@H]1C	6.52% (inactive)
C[C@@H]1CCCCO[C@H](CN(C)C(=O)Nc2ccc(C(F)(F)F)cc2)[C@H](C)CN([C@@H](C)CO)C(=O)c2cc(NS(=O)(=O)c3ccc(Cl)cc3)ccc2O1	-13.4% (inactive)
CO[C@H]1CN(C)C(=O)c2cc(NC(=O)c3nc4ccccc4s3)ccc2OC[C@H](C)N(Cc2cccnc2)C[C@H]1C	11.7% (inactive)
C[C@H](CO)N1C[C@H](C)[C@H](CN(C)S(=O)(=O)c2cccs2)OCCCC[C@H](C)Oc2ccc(NC(=O)NC3CCCCC3)cc2C1=O	-10% (inactive)
C[C@H](CO)N1C[C@H](C)[C@H](CN(C)C(=O)NC2CCCCC2)Oc2cc(C#Cc3cccc(F)c3)ccc2S1(=O)=O	13.9% (inactive)
